From PubChem BioAssay (NCATS)
Inconclusive results are not listed. Active and inactive are the calls of the source. Unless noted, calls follow the shape of the dose curve; as a rule, active = well fitted curve in the direction sought with a large enough effect; inconclusive = small, poorly fitted or top-dose-only effect, or another doubt; inactive = no such curve, though single readings can be large; an effect the other way counts as inactive or inconclusive.

Tests used:
[1] = P-glycoprotein substrates identified in KB-8-5-11 adenocarcinoma cell line, qHTS therapeutic library screen (AID 1346987); also: nearly all actives have a fitted effect of over 65% in size; as to activity change, negative = cytotoxicity: series mostly up to about 44 µM; % is scaled to controls: 0 for no effect and ±100 for the full control effect
Summary of the method: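 KB-8-5-11, a colchicine-selected P-gp-overexpressing KB-3-1 subline, was grown without colchicine for the assay. Cells were seeded at 500 cells/well, dosed in concentration-response and incubated 72 h at 37 degree C, 5% CO2. Viability was read by CellTiter-Glo luminescence.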

[2] = system: Zika virus NS2B-NS3 protease (unlinked complex); assay: Primary screen GU Rhodamine qHTS for Zika virus inhibitors: Unlinked NS2B-NS3 protease assay (AID 1347159); also: % is scaled to controls: 0 for no effect and ±100 for the full control effect; nearly all actives have a fitted effect of over 60% in size
Summary of the method: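 Noncovalent NS2B hydrophilic domain/NS3 protease complex (25 nM final) in 10 mM Tris-HCl pH 8.0, 0.01% Tween 20, preincubated 15 min with compounds (up to 114 microM), then 1.5 microM Rhodamine110 substrate. Fluorescence change over 15 min fitted to 4-parameter Hill.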

[3] = system: Zika virus NS2B-NS3 protease (linked construct); assay: Primary screen NINDS Rhodamine qHTS for Zika virus inhibitors (AID 1347160); also: nearly all actives have a fitted effect of over 55% in size; as to activity change, negative = inhibition: % is scaled to controls: 0 for no effect and ±100 for the full control effect
Summary of the method: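 Purified NS2B-NS3 protease with the NS2B hydrophilic domain joined by a flexible linker (25 nM) in 10 mM Tris-HCl pH 8.0, 0.01% Tween 20, preincubated 15 min at RT with compound; Rhodamine110 peptide substrate 1.5 µM; fluorescence change over 15 min; 4-parameter Hill fit.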

[4] = target: Peroxisome proliferator-activated receptor alpha (Homo sapiens) (UniProt Q07869); assay: qHTS assay for small molecule agonists of the peroxisome proliferator-activated receptor alpha (PPARalpha) signaling pathway (AID 651778); details: PathHunter PPARalpha complementation, chemiluminescence, 6 h; hits give high values; also: % of control where 0% means no effect
Peroxisome proliferator-activated receptor alpha (Homo sapiens), sequence (Q07869 whole entry, looked up): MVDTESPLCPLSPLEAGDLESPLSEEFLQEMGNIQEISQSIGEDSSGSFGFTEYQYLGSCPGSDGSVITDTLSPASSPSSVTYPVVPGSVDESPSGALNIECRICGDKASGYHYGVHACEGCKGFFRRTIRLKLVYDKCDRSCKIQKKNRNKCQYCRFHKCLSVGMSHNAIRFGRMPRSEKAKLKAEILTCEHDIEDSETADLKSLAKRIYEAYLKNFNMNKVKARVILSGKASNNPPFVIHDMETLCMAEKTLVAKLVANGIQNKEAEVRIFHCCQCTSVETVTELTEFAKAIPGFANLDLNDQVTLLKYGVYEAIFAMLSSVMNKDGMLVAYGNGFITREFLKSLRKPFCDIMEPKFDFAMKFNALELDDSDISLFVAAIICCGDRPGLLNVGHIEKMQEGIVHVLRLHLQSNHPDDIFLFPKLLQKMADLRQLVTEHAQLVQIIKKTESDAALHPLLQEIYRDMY
Summary of the method: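 Chemiluminescence from complemented enzyme reported PPARalpha activation in cells after 6 hr of compound treatment at 37 C. The detection reagent was incubated for 60 min at room temperature, and compounds were scored as agonists.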

[5] = qHTS assay for small molecule agonists of the antioxidant response element (ARE) signaling pathway measured by Nrf2-dependant transcriptional activity - cell viability counter screen (AID 720653; active = well fitted curve in the direction sought with a large enough effect in the repeat runs; an effect the other way counts as inactive or inconclusive; also: % is scaled to controls: 0 for no effect and ±100 for the full control effect); details: ARE-bla HepG2 viability, CellTiter-Glo ATP luminescence, 16 h; hits give low values
Summary of the method: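 Cytotoxicity counter screen: intracellular ATP quantified by CellTiter-Glo luminescence in the same ARE-bla HepG2 plates, after 16 h compound exposure and a 2 h beta-lactamase substrate step.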

[6] = qHTS assay for cell viability of HEK293 cells (AID 743288); details: ATP luminescence (CellTiter-Glo), 18 h, hits give low values; also: % is scaled to controls: 0 for no effect and ±100 for the full control effect; nearly all actives have a fitted effect of over 50% in size
Summary of the method: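 The Tox21 protocol used parental HEK293 cells treated for 18 h at 37 C with compounds delivered by pintool; ATP-coupled luminescence after 30 min at room temperature gave viability.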

[7] = qHTS assay for cell viability of the p53RE-bla HCT-116 cell line (AID 743292); also: % is scaled to controls: 0 for no effect and ±100 for the full control effect; nearly all actives have a fitted effect of over 55% in size
Summary of the method: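 CellSensor p53RE-bla HCT-116 cells, 4,000/well, preincubated 5 h at 37 C, then exposed to compounds in DMSO for 16 h at 37 C. Viability read as CellTiter-Glo luminescence (intracellular ATP) after 30 min at room temperature.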

[8] = target: Nuclear receptor ROR-gamma (Homo sapiens) (UniProt P51449); assay: qHTS assay for small molecule antagonists of the retinoid-related orphan receptor gamma (ROR-gamma) signaling pathway (AID 651802);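 also: luciferase reporter luminescence driven by ROR response element; series mostly up to about 92 µM; % is scaled to controls: 0 for no effect and ±100 for the full control effect; nearly all actives have a fitted effect of over 60% in size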
Nuclear receptor ROR-gamma (Homo sapiens), sequence (P51449 whole entry, looked up): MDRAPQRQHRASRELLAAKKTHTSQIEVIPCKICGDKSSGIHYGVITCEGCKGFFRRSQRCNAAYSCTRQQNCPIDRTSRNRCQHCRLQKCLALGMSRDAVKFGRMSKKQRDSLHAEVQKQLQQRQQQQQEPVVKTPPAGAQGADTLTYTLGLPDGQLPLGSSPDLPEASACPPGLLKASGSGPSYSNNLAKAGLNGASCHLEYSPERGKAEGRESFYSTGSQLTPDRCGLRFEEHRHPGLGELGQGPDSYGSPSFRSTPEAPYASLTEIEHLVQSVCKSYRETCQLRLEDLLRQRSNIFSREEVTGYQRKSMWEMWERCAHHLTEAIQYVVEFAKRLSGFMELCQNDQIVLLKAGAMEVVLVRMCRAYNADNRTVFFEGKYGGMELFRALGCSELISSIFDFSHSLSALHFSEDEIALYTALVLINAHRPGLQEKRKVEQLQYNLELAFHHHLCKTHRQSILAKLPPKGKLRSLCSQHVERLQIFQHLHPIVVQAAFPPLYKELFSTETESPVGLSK
Summary of the method: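 CHO cells with TET-inducible ROR-gamma and RORE-luciferase reporter, dosed then doxycycline-induced. After 16 h at 37C, One-Glo luminescence read; decreased signal indicates antagonism.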

[9] = qHTS assay for small molecule agonists of the antioxidant response element (ARE) signaling pathway measured by Nrf2-dependant transcriptional activity (AID 720636; active = well fitted curve in the direction sought with a large enough effect in the repeat runs; an effect the other way counts as inactive or inconclusive; also: % of control where 0% means no effect)
Summary of the method: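 ARE-luc HepG2 cells carrying an Nrf2-responsive luciferase reporter were plated in medium with 1% dialyzed FBS, left 6 hr at 37 C to attach, then exposed to compound for 16 hr. Luciferase luminescence was read after ONE-Glo addition.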

[10] = qHTS assay for small molecule antagonists of the retinoid-related orphan receptor gamma (ROR-gamma) signaling pathway - cell viability counter screen (AID 720652; active = well fitted curve in the direction sought with a large enough effect in the repeat runs; an effect the other way counts as inactive or inconclusive;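 also: series mostly up to about 92 µM; compound exposure lasted 16 hr before ATP read; % is scaled to controls: 0 for no effect and ±100 for the full control effect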)
Summary of the method: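 CHO cells carrying TET-inducible ROR and RORE-luciferase reporter, plated 5 hr, then dosed with compound plus doxycycline. After 16 hr at 37 C, viability read as intracellular ATP by CellTiter-Glo luminescence.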

CC(=O)OC[C@]12[C@H](OC(C)=O)[C@H](OC(=O)c3ccccc3)[C@@H]3[C@@H](OC(C)=O)[C@]1(OC3(C)C)[C@H](C)C[C@H](OC(=O)c1ccccc1)[C@@H]2OC(=O)c1ccccc1
inactive: Potency [1] | Potency [2] | Potency [3]

C[C@@H]1C(=O)O[C@H](C)[C@H]1C[C@@H](O)[C@](C)(O)[C@H]1CC[C@@]2(O)C3=CC(=O)[C@@H]4C[C@@H](O)[C@@H](O)C[C@]4(C)C3CC[C@]12C (stereo not given in full)
inactive: Potency [1] | Potency [2] | Potency [3]

C/C=C(/C)C(=O)OC1C(OC(C)=O)C23C(O)OC4(CCC5C6(C)CCC(OC7OC(C(=O)O)C(O)C(OC8OC(CO)C(O)C(O)C8OC8OC(C)C(O)C(O)C8OC8OCC(O)C(O)C8O)C7OC7OC(CO)C(O)C(O)C7O)C(C)(C)C6CCC5(C)C4(C)CC2OC(C)=O)C3CC1(C)C (stereo not given)
inactive: outcome [1] inactive [at 9.29 µM] | activity change, negative = inhibition [2] -1.79% [at 19.1 µM] | Potency [3]

CC1(C)CC[C@]2(C(=O)O[C@@H]3O[C@H](CO)[C@@H](O)[C@H](O)[C@H]3O)CC[C@]3(C)C(=CCC4[C@@]5(C)C[C@H](O)[C@H](O[C@@H]6O[C@H](C(=O)O)[C@@H](O)[C@H](O)[C@H]6O)[C@@](C)(CO)C5CC[C@]43C)C2C1 (stereo not given in full)
inactive: activity change, negative = cytotoxicity [1] -7.52% [at 9.29 µM] | activity change, negative = inhibition [2] 21.5% [at 19.1 µM] | Potency [3]

C=CC(C)(O)CC/C=C(\C)C1CC=C(C)C(=O)O1 (stereo not given)
inactive: Potency [1] | Potency [2] | Potency [3]

Cc1onc(-c2ccccc2Cl)c1C(=O)N(C)c1ccc(Cl)cc1
inactive: Potency [1] | Potency [2] | Potency [3]

C=C(COC(=O)CC(C)C)C1Cc2cc(C(C)=O)ccc2O1 (stereo not given)
inactive: Potency [1] | Potency [3]

CC1=C2CC(=O)C(C)CC/C=C(\C)CC2OC1=O (stereo not given)
inactive: Potency [1] | Potency [2] | Potency [3]

O=C(Nc1cc(-c2ccccc2)nn1-c1ccccc1)c1ccc([N+](=O)[O-])cc1
inactive: Potency [1] | Potency [2] | Potency [3]

CC1=C(CO)CC(C(C)C2CCC3C4CC=C5CC(OC6OC(COC7OC(CO)C(O)C(O)C7O)C(O)C(O)C6O)CC(O)C5(C)C4CCC23C)OC1=O (stereo not given)
inactive: Potency [1] | Potency [2] | Potency [3]

C=C(C(=O)O)[C@H]1C[C@]2(C)C(=O)CC[C@]23O[C@H]1C[C@@H]3C
inactive: Potency [1] | Potency [3]

OC[C@@]1(O)CO[C@H](OC[C@H]2O[C@@H](OCCc3ccccc3)[C@H](O)[C@@H](O)[C@@H]2O)[C@@H]1O
inactive: Potency [1] | Potency [2] | Potency [3]

COC(=O)C(CC1(O)c2ccccc2N2C(=O)C(C)(C)N(O)C21)n1cnc2ccccc2c1=O (stereo not given)
inactive: Potency [1] | Potency [2] | Potency [3]

C[C@@H]1O[C@@H](O[C@H]2[C@@H]3C=CO[C@@H](O[C@@H]4O[C@H](CO)[C@@H](O)[C@H](O)[C@H]4O)[C@@H]3[C@@]3(CO)O[C@@H]23)[C@H](OC(=O)/C=C/c2ccc(O)cc2)[C@H](O)[C@H]1O
inactive: Potency [1] | Potency [3]

Cc1cc(-c2nncc3c(C(C)(C)C)c(OCc4ncnn4C)nn23)no1
inactive: Potency [1] | Potency [2] | Potency [3]

COC1OC(OC)C(O)(CCC2(C)C(C)CCC3(C)C2CC(O)C(O)C32CO2)C1O (stereo not given)
inactive: Potency [1] | Potency [2] | Potency [3]

CSCC1OC(n2cnc3c(=O)[nH]cnc32)C(O)C1O (stereo not given)
inactive: Potency [1] | Potency [2] | Potency [3]

COc1cc(/C=C/C(=O)O[C@H]2[C@H](O)[C@@H](CO)O[C@@]2(CO)O[C@H]2O[C@H](CO)[C@@H](O)[C@H](O)[C@H]2O)cc(OC)c1O
inactive: Potency [1] | Potency [2] | Potency [3]

O=C(/C=C/C=C/c1ccc2c(c1)OCO2)N1CCCCC1
inactive: max response [4] -0.461% | max response [5] 3.3% | max response [6] -12.5% | outcome [7] | Potency [1] | Potency [2] | Potency [3]

OC[C@@]1(O)CO[C@@H](OC[C@H]2O[C@@H](Oc3ccccc3)[C@H](O)[C@@H](O)[C@@H]2O)[C@@H]1O
inactive: Potency [1] | Potency [2] | Potency [3]

C=C1C[C@]23C[C@@]1(O)CC[C@H]2[C@@]12C=C[C@H](O)[C@@](C)(C(=O)O1)[C@H]2[C@@H]3C(=O)O
inactive: max response [4] -2.22% | outcome [8] | outcome [9] | outcome [10] | max response [5] 2.88% | max response [6] 3.04% | outcome [7] | Potency [1] | Potency [2] | Potency [3]

COc1cc(C(C)=O)ccc1O[C@@H]1O[C@H](CO)[C@@H](O)[C@H](O)[C@H]1O
inactive: Potency [1] | Potency [2] | Potency [3]

COc1ccc(C2OCC3C(c4cc(OC)c5c(c4)OCO5)OCC23)cc1OC (stereo not given)
inactive: Potency [1] | Potency [2] | Potency [3]

CC(O)C(O)/C=C/C=C/C(=O)O[C@@H]1C=C(C(=O)O)[C@](O)(CO)[C@@]2(C)CCCC(C)(C)[C@H]12 (stereo not given in full)
inactive: Potency [1] | Potency [2] | Potency [3]
